Test results reported in PubChem BioAssay AID1852 (Sanford-Burnham Center for Chemical Genomics, 2009).
In all, about 2,500 compounds went through this assay and about 1,100 (44%) were called active.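 The calls were made as follows: active = inhibition above 50% at 4 µM in the single-point screen; inactive = inhibition of 50% or less.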 The set was probably picked from earlier hits. This is one part of the list.

Experiment: TNF-a-driven NF-kB reporter inhibitors, primary screen, selectivity assay for NOD1/NOD2 signaling inhibitor project, cell-based, HEK293T NF-kB-Luc, luminescence (AID 1852)
Conditions: TNF-a induced, 14 h, at 4 µM, hits give high values

inhibition, active:
Cc1[nH]c(=O)c(C(=O)/C=C/c2ccccc2F)c2c1CCCC2 97.7%
CCCN(CCC)S(=O)(=O)c1ccc(C(=O)Nc2nnc(-c3cc(OC)cc(OC)c3)o2)cc1 68.9%
C=CCN(CC=C)C(=S)NC(=O)c1ccc(-c2ccccc2)cc1 104%
COc1ccc(-c2nnc(NC(=O)c3ccc(F)cc3)o2)cc1 102%
O=C(NNC(=O)c1ccccc1OCc1ccc(F)cc1)c1ccccc1O 51.1%
COc1ccc2c(C#N)c3ccccn3c2c1 66.3%
COc1ccc(CCNc2ncnc3sc(C)cc23)cc1OC 58.6%
CC(=O)N(Cc1ccc(F)cc1)C1=C(NCCc2ccccc2)C(=O)c2ccccc2C1=O 102%
Cc1cc(/C=N/n2cnnc2)c(C)n1-c1ccc(OCc2ccc(Cl)cc2Cl)cc1 71.9%
O=C(Nc1nc2ccccc2[nH]1)c1cc(F)cc(F)c1 80.3%
Cc1c(C#N)c(NC(=O)CCl)n(Cc2cccs2)c1C 101%
CCc1ccc(S(=O)(=O)/N=C2\C=C(Nc3cccc(C(=O)O)c3)C(=O)c3ccccc32)cc1 107%
Cc1cc(C(=O)CCl)c(C)n1-c1cccc(S(=O)(=O)N2CCOCC2)c1 52.4%
C/C(=N\NC(=O)c1nnn(-c2nonc2N)c1CN(C)c1ccccc1)c1ccccc1O 92.8%
Cc1nc2ccc(NC(=O)c3cccc(S(=O)(=O)N(C)c4ccccc4)c3)cc2s1 53.4%
COc1ccc(C(=O)c2c(C(F)(F)F)oc3c2C(=O)c2ccccc2C3=O)cc1 100%
Cc1ccc(C)c(-n2[nH]c3c4c(ccc3c2=O)C(=O)c2ccccc2C4=O)c1 58.4%
O=C(Nc1nc(-c2ccccn2)cs1)c1cc(Cl)ccc1[N+](=O)[O-] 105%
CC[n+]1c(/C=C/N(C)c2ccccc2)n(-c2ccccc2)c2ccc(-c3nc4ccccc4s3)cc21 102%
O=C(Nc1ccc(S(=O)(=O)Nc2ccc(F)cc2)cc1)c1ccc(CN2CCOCC2)cc1 61.1%
COc1cc(/C=C2\CC(C(C)(C)C)C/C(=C\c3cc(OC)c(OC)c(OC)c3)C2=O)cc(OC)c1OC (stereo not drawn) 87.2%
Cc1ccc(C(=O)OCn2ncc(Cl)c(Cl)c2=O)cc1 88.1%
O=C(Nc1ccc(Cl)c(Cl)c1)Nc1ccccc1NS(=O)(=O)c1cccs1 94.3%
O=C(NCC1CCN(Cc2ccc(Cl)cc2)CC1)C1CCCN(c2ncnc3c2nc2n3CCCCC2)C1 (stereo not drawn) 57.9%

inhibition, inactive:
Oc1cc2c(cc1C(c1ccc(Cl)c(Cl)c1)N1CCCC1)OCO2 (stereo not drawn) -22.5%
C=C(CCC(=O)c1ccccc1)C(=O)c1ccccc1 -0.6%
Cc1ccc(-c2noc(CCCC(=O)NC3CCCCC3)n2)cc1 29.6%
Cc1cc(C(=O)N/N=C/c2ccc([N+](=O)[O-])s2)c2ccccc2n1 37.2%
Cc1ccc(C)c(N2CCN(C(=O)CCS(=O)(=O)c3ccc4c(c3)NC(=O)CO4)CC2)c1 28.3%
CCc1ccc(-c2cc(C)no2)cc1S(=O)(=O)NCCCN1CCN(c2ccccc2)CC1 28.3%
COc1ccc(S(=O)(=O)N2CCCC(C(=O)NCc3ccncc3)C2)cc1Cl (stereo not drawn) 8.9%
Cc1ccccc1NC(=O)COC(=O)c1ccc(S(C)(=O)=O)c([N+](=O)[O-])c1 13%
Cc1ccc(O)c(C(=O)c2cnc3c(c2)COc2ccc(C)cc2-3)c1 22%
O=C(CCl)N=c1sccn1Cc1ccccc1Cl 48.8%
COc1ccccc1COc1ccc2c(C)c(CCC(=O)O)c(=O)oc2c1C 5.6%
Cc1c(O)ccc(/C=N/Nc2nc(-c3cccnc3)nc3ccccc23)c1O -60%
Cc1ccccc1CS(=O)(=O)c1nnc([C@H](CC(C)C)NC(=O)OC(C)(C)C)o1 35%
CC1=CC(C)(C)Nc2ccc(OC(=O)CN3C(=O)C4CCCCC4C3=O)cc21 (stereo not drawn) 42.7%
CCSc1nc2c(c(=O)[nH]c(=O)n2C)n1C/C=C(/C)Cl 11.6%
Cn1c(/C=C/c2ccc(Cl)cc2)c([N+](=O)[O-])c(=O)n(C)c1=O 18.7%
CCOC(=O)c1cc(-c2ccccc2)sc1NC(=O)c1cc(OC)c(OC)c(OC)c1 -26.7%
COc1ccc(C(=O)N/N=C/c2ccc(OC(=O)c3cccc4ccccc34)c([N+](=O)[O-])c2)cc1 41.6%
COc1ccc(-c2csc3nc(-c4ccccc4OC)oc(=O)c23)cc1 12.5%
O=Cc1[nH]c2ccccc2c1N(C(=O)CCl)c1ccccc1 31.9%
COc1ccc(OC)c(CCNC(=O)c2ccc3c(=O)[nH]c4c(C(=O)NC(C)C)sc(=S)n4c3c2)c1 35.7%
O=C(c1ccc(S(=O)(=O)Cc2cc(F)ccc2F)c([N+](=O)[O-])c1)N1CCCCC1 -1.2%
COc1ccccc1-c1nc(C#N)c(N2CCN(c3cccc(Cl)c3)CC2)o1 -20.8%
CCOC(=O)C(=Cc1ccc(OCc2ccc([N+](=O)[O-])cc2)c(OC)c1)C(=O)OCC 11.6%
O=C(Nc1sc2c(c1C(=O)O)CCCC2)c1ccc(F)cc1 -13.9%
CCOC(=O)C1CCN(S(=O)(=O)c2ccc3c(c2)N(C(C)=O)CC(C)S3)CC1 (stereo not drawn) 5.4%
CCCOC(=O)c1[nH]c2c(c1C)C(=O)CC(c1cc(OC)c(OC)c(OC)c1)C2 (stereo not drawn) 40.2%
COc1ccc2cc3cc(C(=O)NCCc4ccc(OC)c(OC)c4)oc3nc2c1 -4.4%
COc1ccc(OCc2cc(C(=O)N3CCC(c4ccccc4)CC3)no2)c(Cl)c1 -96.3%
O=C1NC(=O)/C(=C/c2ccccc2Oc2ccc(Cl)cc2)S1 -26.6%
CC(CN1CCOCC1)OC(=O)Cc1ccc(Cl)cc1 (stereo not drawn) 12.4%
O=C(OCC(=O)N1CCOCC1)c1ccccc1Br 0.9%
COCC1CCCN(C(=O)c2cc(COc3ccc4ncccc4c3)on2)C1 (stereo not drawn) 33.2%
Cc1c(CCC(=O)O)c(=O)oc2cc3oc4c(c3cc12)CCCC4 48.7%
